This passage reports PXC50 results from ChEMBL document CHEMBL3988442, “University of Dundee, Small-Polar-MMV Screening Library” (2021).

The target of this test is T1, Methionyl-tRNA synthetase, putative (Leishmania donovani (strain BPK282A1)) (UniProt E9BF75).
T1 sequence (whole entry): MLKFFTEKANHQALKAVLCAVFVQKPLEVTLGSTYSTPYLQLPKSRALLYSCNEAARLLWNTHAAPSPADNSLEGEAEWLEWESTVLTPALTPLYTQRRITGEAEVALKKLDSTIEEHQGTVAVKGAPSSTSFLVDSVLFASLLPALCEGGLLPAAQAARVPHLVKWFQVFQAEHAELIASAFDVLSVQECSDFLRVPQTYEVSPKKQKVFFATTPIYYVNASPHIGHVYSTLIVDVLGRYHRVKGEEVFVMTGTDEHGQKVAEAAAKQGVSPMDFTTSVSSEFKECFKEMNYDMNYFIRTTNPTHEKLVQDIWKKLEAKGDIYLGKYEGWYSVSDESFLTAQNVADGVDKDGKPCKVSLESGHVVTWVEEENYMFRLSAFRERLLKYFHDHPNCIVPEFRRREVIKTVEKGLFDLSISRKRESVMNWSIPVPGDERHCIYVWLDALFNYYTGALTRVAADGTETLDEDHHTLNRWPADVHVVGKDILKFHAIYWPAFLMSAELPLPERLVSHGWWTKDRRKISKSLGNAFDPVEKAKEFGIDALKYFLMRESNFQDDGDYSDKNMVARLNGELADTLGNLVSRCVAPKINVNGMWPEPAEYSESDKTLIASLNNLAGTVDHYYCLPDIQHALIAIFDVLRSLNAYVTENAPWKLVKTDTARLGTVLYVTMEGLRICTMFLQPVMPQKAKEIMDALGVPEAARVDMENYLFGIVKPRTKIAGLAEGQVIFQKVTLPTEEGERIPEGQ
Description: Leishmania donovani Methionine tRNA synthetase (LdMetRS):v7. Dose response assay. Details: conc 80 nM, time 150 minutes. The test is classed as functional.

`Fc1cccc(OCc2cnc[nH]2)c1Oc1ccc(Cl)cc1`: the PXC50 is, setting by setting: (MAX_EFFECT 12.57995736) < 4; (MAX_EFFECT 14.69979296) < 4.

`COCC(C)NC(=O)c1ccc2ccc(N3CCN(S(C)(=O)=O)CC3)n2c1` (stereo not drawn): the PXC50 (BOTTOM 3.011130377, HILLSLOPE 1.725207909, MAX_EFFECT 55.66037736, TOP 58.49588417) stood at 4.74 and the PXC50 (MAX_EFFECT 48.85844749) is < 4.

Regarding `CCc1nc(N2CCC(C(=O)O)CC2)c2c3c(sc2n1)CCC3`, the PXC50 was < 4 (MAX_EFFECT 11.47540984) and < 4 (MAX_EFFECT 12.29946524).

`Cc1cc(C(F)(F)F)nc(N(C)Cc2c(C)noc2C)n1`: the PXC50 is < 4 (MAX_EFFECT 10.44386423) and < 4 (MAX_EFFECT 10.70496084).

Consider `COCCNC(=O)c1ccc2ccc(N3CCN(S(C)(=O)=O)CC3)n2c1`, for which the PXC50 reads like this: (BOTTOM 1.198316498, HILLSLOPE 2.008751015, MAX_EFFECT 51.91956124, TOP 53.93938429) 4.75; (MAX_EFFECT 47.36842105) < 4.

On to `Clc1cc(Cl)c2c(c1)NCCC2`, for which the PXC50 is, setting by setting: (MAX_EFFECT 10.1511879) < 3; (MAX_EFFECT 15.01901141) < 3.

In the case of `Cn1ncc2c(N3CCC[C@H]3CO)nc(Nc3ccc(F)c(F)c3)nc21`, the PXC50 is 5.05 (BOTTOM 3.354874327, HILLSLOPE 0.975942115, MAX_EFFECT 81.27853881, TOP 88.63537555); 5.05 (BOTTOM 5.651213015, HILLSLOPE 1.001049773, MAX_EFFECT 83.58490566, TOP 90.01230887); 5.23 (BOTTOM 9.222423555, HILLSLOPE 1.183933311, MAX_EFFECT 81.21442125, TOP 84.5225205).

On to `Cc1cc(Nc2nc(NCCO)c3cnn(C)c3n2)cc(C(F)(F)F)c1`, for which the PXC50 is, setting by setting: (MAX_EFFECT 17.18061674) < 4; (MAX_EFFECT 18.76208897) < 4; (MAX_EFFECT 22.9338843) < 4.

On to `CS(=O)(=O)N1CCN(c2ccc3ccc(C(=O)NCC4CC4)cn23)CC1`, for which the PXC50 is, setting by setting: (BOTTOM 3.917889821, HILLSLOPE 2.161741125, MAX_EFFECT 61.66007905, TOP 61.91262666) 4.97; (BOTTOM -0.968460018, HILLSLOPE 1.661925269, MAX_EFFECT 62.22222222, TOP 66.45309128) 4.79.

Take `O=C(N1CCOCC(O)C1)C1(c2ccc(Cl)cc2)CCC1` (stereo not drawn): the PXC50 (MAX_EFFECT 0.0) is < 4, the PXC50 (MAX_EFFECT -0.875656743) is < 4 and the PXC50 (MAX_EFFECT -1.449275362) was < 4.

As to `Cc1nc(NCC(=O)O)c2c3c(sc2n1)CCC3`, the PXC50 is < 4 (MAX_EFFECT 4.834605598) and < 4 (MAX_EFFECT 5.289672544).

Take `NC(=O)c1cc(Nc2ncccc2S(N)(=O)=O)cc(C(F)(F)F)c1`: the PXC50 was < 4 (MAX_EFFECT 8.583690987), < 4 (MAX_EFFECT 8.863198459) and < 4 (MAX_EFFECT 9.501187648).

As to `Nc1nc(CSc2nnc[nH]2)nc2sc3c(c12)CCCC3`, the PXC50 (MAX_EFFECT 21.33333333) was < 4 and the PXC50 (MAX_EFFECT 26.98412698) is < 4.

Turning to `O=S(=O)(NCCSc1nccn1C1CC1)c1ccccc1`, the PXC50 runs as follows: (MAX_EFFECT 2.721088435) < 4; (MAX_EFFECT 2.898550725) < 4; (MAX_EFFECT 8.23117338) < 4.

In the case of `Cn1ncc2c(NCCO)nc(Nc3ccccc3)nc21`, the PXC50 is, setting by setting: (MAX_EFFECT 42.26415094) < 4; (MAX_EFFECT 47.32824427) < 4; (MAX_EFFECT 49.56140351) < 4.

Take `Cn1nc(Cn2ccnc2)c2c1CN(c1nccs1)C2`: the PXC50 was determined as 4.44 (BOTTOM 0.559364067, HILLSLOPE 0.919078395, MAX_EFFECT 71.42857143, TOP 99.25901822); 4.55 (BOTTOM -1.637231388, HILLSLOPE 0.873521348, MAX_EFFECT 76.08695652, TOP 100.0); 4.1 (BOTTOM -15.97247073, HILLSLOPE 2.274903325, MAX_EFFECT 57.26795096, TOP 100.0).

`O=C(NCC1(O)CCC(F)(F)CC1)c1cc(=O)c2cc(F)ccc2o1`: the PXC50 is, setting by setting: (MAX_EFFECT 1.754385965) < 4; (MAX_EFFECT 9.021113244) < 4.

Turning to `COC1CCCCC1Nc1nc(Nc2ccc(F)c(F)c2)nc2c1cnn2C` (stereo not drawn), the PXC50 reads like this: (BOTTOM 6.09090205, HILLSLOPE 1.180798676, MAX_EFFECT 57.89473684, TOP 61.13511107) 4.92; (MAX_EFFECT 49.43396226) < 4; (MAX_EFFECT 49.87277354) < 4.

As to `Cn1ncc2c(NC(CO)CO)nc(Nc3ccc(F)c(F)c3)nc21`, the PXC50 worked out at 4.94 (BOTTOM 0.0, HILLSLOPE 0.771628136, MAX_EFFECT 78.30188679, TOP 92.57465731); 4.98 (BOTTOM 5.639474755, HILLSLOPE 1.325747432, MAX_EFFECT 80.3652968, TOP 81.67018871); 4.98 (BOTTOM 7.610636653, HILLSLOPE 1.121965033, MAX_EFFECT 79.69639469, TOP 86.15604804).

Take `CN(CCN)c1nc(Nc2ccc(F)c(F)c2)nc2c1cnn2C`: the PXC50 runs as follows: (BOTTOM 2.133170856, HILLSLOPE 1.093077372, MAX_EFFECT 77.62557078, TOP 100.0) 4.41; (BOTTOM 3.57857286, HILLSLOPE 1.096477566, MAX_EFFECT 74.90566038, TOP 102.700119) 4.36; (BOTTOM 5.354463627, HILLSLOPE 0.967320352, MAX_EFFECT 79.31688805, TOP 100.0) 4.54.

Consider `c1ccc(CN2CCC(CCNc3ncnc4c3CCNCC4)C2)cc1` (stereo not drawn), for which the PXC50 worked out at 4.15 (BOTTOM 0.940952942, HILLSLOPE 0.875315482, MAX_EFFECT 60.13864818, TOP 100.0); 4.12 (BOTTOM 1.061688445, HILLSLOPE 1.57945515, MAX_EFFECT 59.73154362, TOP 100.0); 4.17 (BOTTOM -6.676814726, HILLSLOPE 1.817914846, MAX_EFFECT 63.88888889, TOP 100.0).

For `O=S(=O)(NCCO)c1cccnc1Nc1cccc(C(F)(F)F)c1`, the PXC50 is < 4 (MAX_EFFECT 4.933586338), < 4 (MAX_EFFECT 12.19008264) and < 4 (MAX_EFFECT 16.29955947).

With `CCNC(=O)c1ccc2ccc(N(CC)CC)n2c1`, the PXC50 by setting is: (MAX_EFFECT 16.85185185) < 4; (MAX_EFFECT 25.35211268) < 4.

`Cc1ccnc(C2CN(Cc3ccc(-c4ccccc4C(=O)O)o3)C2)n1`: the PXC50 amounted to 4.12 (BOTTOM 9.249913927, HILLSLOPE 1.102722508, MAX_EFFECT 60.83188908, TOP 100.0); 4.36 (BOTTOM 9.895143899, HILLSLOPE 1.447637201, MAX_EFFECT 79.86111111, TOP 100.0); 4.2 (BOTTOM 14.75237733, HILLSLOPE 1.939721289, MAX_EFFECT 72.48322148, TOP 100.0).

Turning to `CCOC(=O)N1CCN(c2nc(-n3nc(C)cc3C)nc3sc4c(c23)CCCC4)CC1`, the PXC50 was < 4 (MAX_EFFECT 10.41666667) and < 4 (MAX_EFFECT 12.71929825).

Take `COCCNc1nc(CN2CCCC2)nc2sc3c(c12)CCCC3`: the PXC50 (MAX_EFFECT 13.54166667) was < 4 and the PXC50 (MAX_EFFECT 14.03508772) was < 4.

In the case of `O=C(CCc1n[nH]c2c1CCCC2)N1C[C@@H]2CC[C@H](C1)N(CC1CC1)C2`, the PXC50 (BOTTOM 12.11622841, HILLSLOPE 1.527540497, MAX_EFFECT 61.47110333, TOP 100.0) was 4.08; the PXC50 (BOTTOM -0.508945456, HILLSLOPE 1.017254843, MAX_EFFECT 57.14285714, TOP 100.0) is 4.12; the PXC50 (BOTTOM -1.441363941, HILLSLOPE 1.01121357, MAX_EFFECT 60.86956522, TOP 100.0) stood at 4.2.
